# Assay results published in PubChem BioAssay AID504832 (National Center for Advancing Translational Sciences (NCATS), 2011).
# Screen size: about 310,000 compounds; about 18,000 (5.8%) were called active. About 22% were inconclusive and are not listed. What follows is part of a selection rich in actives, with near analogues and random picks from the rest. Unmarked numbers belong to inactive results. Calls come from the whole dose curve; as a rule, active = well fitted inhibition curve with a large enough effect; inconclusive = small, poorly fitted or top-dose-only effect, or another doubt; inactive = no such curve, though single readings can be large or run the other way.
# Test: Primary qHTS for delayed death inhibitors of the malarial parasite plastid, 48 hour incubation
# Conditions: P. falciparum luciferase growth in erythrocytes; series mostly up to 28.7 µM; activity change, negative = inhibition: at the top concentration
# In short: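 Read-out is firefly luciferase luminescence from an integrated reporter in P. falciparum, so falling signal marks reduced parasite growth. Infected erythrocytes were at 2% hematocrit and 0.1% parasitemia (final) in Albumax-supplemented RPMI 1640.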
# % is set by controls: 0 for no effect and ±100 for the full control effect; potency is the fitted concentration of half-maximal effect.
SMILES,"activity change, negative = inhibition [%]",Potency
O=C(Nc1cccc(Cl)c1Cl)c1ccccc1NC(=O)C1CC=CCC1C(=O)O (stereo not given),3.31,–
CCCN(C(=O)c1nc2nccc(C)n2n1)c1c(N)n(Cc2ccccc2)c(=O)[nH]c1=O,-14,–
CC1(C)CC(=O)C=C(Nc2ccccc2)C1,-13.2,–
COc1ccc(Cl)cc1C(=O)NCC#N,-5.62,–
CC(=O)Nc1ccc(NC(=O)CC2CCCC2)cc1,36,–
CC(C)C(=O)NC(NC(=S)NC1CCS(=O)(=O)C1)C(Cl)(Cl)Cl (stereo not given),–,7.38 µM (active)
COc1cc(NC(=O)c2cc([N+](=O)[O-])ccc2Br)ccc1NC(=O)c1ccco1,12.6,–
COc1cccc(NC(=O)c2cc(S(=O)(=O)N3CCc4ccccc43)cn2C)c1,23.7,–
COc1cccc(NC(=O)CN(C)C(=O)CSC(=S)N2CCCC2)c1,6.54,–
COc1ccc(N2CCN(C(=O)CCNC(=O)c3ccc(Br)cc3)CC2)cc1,-16.9,–
O=C(CNC(=O)OCc1ccccc1)NC1CCCCNC1=O (stereo not given),0.406,–
CCOc1ccc(NC(=O)CCC(=O)N/N=C/c2ccc([N+](=O)[O-])s2)cc1,–,11.7 µM (active)
COc1cccc(NC(=O)C(=O)c2cn(CC(=O)N3CCOCC3)c3ccccc23)c1,63.7,–
COc1cc(OC)c(NS(=O)(=O)c2cn(C)cn2)cc1Cl,20.2,–
CNS(=O)(=O)c1ccc(NC(=O)Nc2ccc3c(c2)OCO3)cc1,125,–
O=CN1CCN(C(=O)c2ccc(Br)o2)CC1,4.43,–
Cc1cccc(OCC(=O)NCCCNC(=O)c2ccccn2)c1,-12,–
O=C(Nn1cc(C(=O)N2CCN(c3ccccc3F)CC2)c2ccccc2c1=O)c1cnccn1,–,10.4 µM (active)
CCCNC(=O)CSc1nc(Cc2ccccc2)nc2ccccc12,-19.7,–
N=C(N)SCc1cccc2ccccc12,–,9.28 µM (active)
Cc1sc2ncn(CC(=O)NCCCC(=O)N3CCN(c4ccccc4F)CC3)c(=O)c2c1C,17.2,–
CC(C)Oc1ccc(CCc2n[nH]c(=S)n2Cc2ccccc2)cc1,–,2.08 µM (active)
CC(C)(C)C(=O)Cn1c(NCCO)nc2ccccc21,2.22,–
COC(=O)Cn1c(O)c(N=NC(=O)OC)c2ccccc21,22.9,–
COc1ccc(CNC(=O)COc2ccccc2C(=O)c2cnn(-c3ccccc3)c2)cc1OC,35.7,–

SMILES,"activity change, negative = inhibition [%]",Potency
N#CCCN(C(=O)COC(=O)C1CCN(c2ccc(C(F)(F)F)cn2)CC1)c1ccc(F)cc1,-1.84,–
Cc1ccc(OCC(=O)NNC(=S)NCc2ccccc2)cc1,-6.04,–
N#CCCN(C(=O)COC(=O)c1ccc(S(=O)(=O)N2CCCCCC2)cc1)c1ccccc1,-10.5,–
O=C1c2oc3ccc(Br)cc3c(=O)c2C(c2cccc(F)c2)N1CCO (stereo not given),-24.2,–
CC1=NN(/C(=N\c2nnc(C)s2)Nc2ccccc2)[C@H](c2ccc(C)cc2)S1,–,8.28 µM (active)
CC(=O)N1c2ccc(S(=O)(=O)N(C)CC(=O)N(C)Cc3ccccc3)cc2CC1C (stereo not given),-3.71,–
CCOc1ccc(OCc2ccc(C(=O)N(C)c3ccccc3)o2)cc1,-38.3,–
COc1ccc(C/C(N)=N/OC(=O)c2ccco2)cc1OC,6.03,–
O=C(NNS(=O)(=O)c1ccc(F)cc1)c1ccc([N+](=O)[O-])cc1Cl,1.58,–
COc1ccc(NC(=O)COc2ccc(C(=O)c3ccc(F)cc3)cc2)cc1S(N)(=O)=O,-17.7,–
Cc1ccc(S(=O)(=O)CCC(=O)OCC(=O)N(C)C2CCS(=O)(=O)C2)cc1 (stereo not given),-27.9,–
COCCCn1c(Cc2csc(Nc3cccc(Cl)c3)n2)nnc1SCC(=O)OC1CCCCC1,–,8.28 µM (active)
Nc1c(C(=O)Nc2ccc3c(c2)OCCO3)nnn1Cc1ccccc1,-3.91,–
S=C(c1ccccc1)N1CCCC1,6.41,–
Cc1ccc(C)c2[nH]c(=O)c(CN(Cc3cccnc3)C(=S)NCc3ccco3)cc12,–,9.28 µM (active)
Cc1cc(C)n(-c2cc(Oc3ccccc3)ncn2)n1,10.9,–
Cc1ccc(-c2nc(-c3ccncc3)no2)c(C)c1,18,–
CC(C)(C)c1ccc(Cn2nnc3c(=O)[nH]c(C4CCCN(C(=O)c5ccco5)C4)nc32)cc1 (stereo not given),–,0.828 µM (active)
Cc1ccc(N(C(=O)c2ccc(CN3CCOCC3)o2)C(C(=O)NCCC(C)C)c2cccs2)c(C)c1 (stereo not given),–,10.4 µM (active)
Cc1ccc(F)cc1NC(=O)Cc1nn(C)c(=O)c2ccccc12,-15.9,–
COc1cc(CC(=O)Nc2nc(-c3ccc(F)c(F)c3)cs2)cc(OC)c1OC,-25.2,–
O=C1NC(c2cccc(Cl)c2)Nc2ccccc21 (stereo not given),34.8,–
CCCCc1nc2ccccc2c(NC(=O)CN2CCN(C)CC2)c1CCC,-17.8,–
Cn1c(SCC(=O)N2CCOCC2)nnc1-c1ccc2ncccc2c1,17,–
Cc1nn(Cc2ccccc2)c(C)c1C(=O)NCCN1C(=O)S/C(=C\c2ccc(F)cc2)C1=O,12.8,–
